According to PubChem BioAssay AID449762 (Southern Research Specialized Biocontainment Screening …, 2010):
Among all 330,000 compounds or so, about 1,900 (0.58%) were called active. Not shown: some 4% with an inconclusive outcome. Only a sample is shown. Entries with a potency or affinity are not part of this list. Values without a mark were called inactive. No stated cut-off is given here; in the data, inconclusive means inhibition above about 70% without an active follow-up result; inactive means below that.

Test: M. tuberculosis growth inhibition, HTS (AID 449762);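 further: bacterial growth assessed after seven days of incubation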
Conditions: M. tuberculosis H37Rv growth inhibition, 7H9 media; at 25 µM; active compounds read high

Structure (SMILES) | inhibition [%]
Clc1cccc(C2CCN(Cc3nc(CC4CC4)no3)C2)c1 (stereo not given) | 16.3
CCOC(=O)CSc1nnc(CNc2cccc(Cl)c2)n1-c1ccccc1 | -7.68
COc1ccc(NCc2nnc(SCc3ccc(Cl)cc3)n2-c2ccccc2)cc1 | -5.4
Cc1ccccc1S(=O)(=O)Cc1ccc(C(=O)NCCCOC(C)C)o1 | 2.68
CN(CC(=O)Nc1ccccc1Cl)C(=O)COC(=O)c1ccc(=O)n(Cc2ccccc2)n1 | 0.91
CC(=O)N(Cc1nc2sc(C)c(C)c2c(=O)[nH]1)C1CCCC1 | -3.15
Cc1sc2nc(CN(C(=O)NC3CCCCC3)C3CCCCC3)[nH]c(=O)c2c1C | 26.1
O=C(Cc1ccc(F)cc1)N(c1ccccc1)C1C=CS(=O)(=O)C1 (stereo not given) | -6.47
CCn1cc(C2C(C(=O)Nc3cc(C)ccn3)=C(C)NC3=C2C(=O)CC(C)(C)C3)c(C)n1 (stereo not given) | 1.96
CCCCCCn1c(=O)c(C(=O)Nc2ncccc2O)c(O)c2ccccc21 | 13.4
CCCn1c(=O)c(C(=O)Nc2ncccc2C)c(O)c2ccccc21 | 18.3
CCN(N=Nc1cccc([N+](=O)[O-])c1)c1cccc([N+](=O)[O-])c1 | 4.11
CC1(C)CC(=O)C(N=Nc2cccc([N+](=O)[O-])c2)=C(O)C1 | 0.73
COc1ccc(CCN2C(=O)CSC2c2ccc(F)cc2)cc1 (stereo not given) | -7.99
Cc1ccc(S(=O)(=O)N(C)c2ccc(C(=O)Nc3ccccn3)cc2)cc1 | 27.5
COc1ccc(-c2sc3ccc(N4CCOCC4)cc3c2-c2ccc(OC)c(F)c2)cc1 | -0.65
Cc1nc(SCc2nc3ccccc3[nH]2)c2oc3cc(Br)ccc3c2n1 | 0.43
N=c1sccn1CC(=O)Nc1ccc(Cl)cc1[N+](=O)[O-] | -3.88
Cc1cc(NC(=O)Cn2ccsc2=N)c([N+](=O)[O-])cc1C | -4.45
CC(C)C(=O)N1CCC2(CC1)Oc1ccc(Cl)cc1C(=O)C21CC(c2cccnc2)=NO1 (stereo not given) | 1.87

Structure (SMILES) | inhibition [%]
CC(Oc1ccccc1)C(=O)N1CCC2(CC1)Oc1ccc(Cl)cc1C(=O)C21CC(c2ccccc2)=NO1 (stereo not given) | 23.6
CN1/C(=C\C(=O)c2ccco2)C(C)(C)c2ccccc21 | 1.21
CN1/C(=C\C(=O)c2cccnc2)C(C)(C)c2ccccc21 | 14.2
CCC(C)[C@H](NC(=O)Nc1ccc(S(N)(=O)=O)cc1)C(=O)OC (stereo not given in full) | 1.32
O=C(CCl)Nc1ccc(S(=O)(=O)NC2=NCCCCC2)cc1 | 47.6
Cc1cc(NC(=O)/C=C/c2ccccc2)no1 | 11.4
COC(=O)c1cc(/C=C/c2ccccc2)[nH]n1 | 37.7
O=C(c1ccc(C(F)(F)F)cc1)N1CCC(=O)N(C(COCc2ccc(Cl)cc2)Cc2ccccc2)CC1 (stereo not given) | -0.74
CCSc1nc2ccccc2n1CC(N)=O | -10.4
CC(C)(C(=O)O)c1ccc([C@H](O)CCCN2CCC(C(O)(c3ccccc3)c3ccccc3)CC2)cc1 | 6.89
CC(C)(C(=O)O)c1ccc(C(O)CCCN2CCC(C(O)(c3ccccc3)c3ccccc3)CC2)cc1 (stereo not given) | 6.01
Cc1ccc2cc(CCNC(=O)c3ccc4c(c3)OCO4)c(=O)[nH]c2c1C | -3.26
Cn1ccc(NC(=O)CCl)n1 | 57.5
Cn1c(=O)n(C)c2cc(NC(=O)CCl)ccc21 | 64.7
CSc1ccc(CCNS(=O)(=O)c2c(C)[nH]c(C)c2C(=O)N2CCCCC2)cc1 | -2.39
Cc1ccc(NC(=O)C2CCC(CNC(=O)[C@@H]3Cc4ccccc4CN3)CC2)c(C)c1 (stereo not given in full) | 7.99
Cn1c(O)c(/C=N/N2CCCCC2)c(=O)[nH]c1=O | -3.56
C=CCSC1=C(C#N)C(c2ccccc2C)CC(=O)N1 (stereo not given) | 1.95
COc1cc2[nH]c(=O)n(C3CCCCC3)c(=O)c2cc1OC | -2.86
COc1c[nH]n(-c2ccccc2)c(=O)c1=O | 2

Structure (SMILES) | inhibition [%]
O=C1C=C(c2ccc3ccccc3c2)C[C@@H](c2ccc(Cl)cc2)C1 | 19.3
COc1ccc([C@H]2CC(=O)C=C(c3ccc4[nH]ccc4c3)C2)cc1OC | 55.7
O=C(Nc1ccc(F)c(F)c1)C1CCN(S(=O)(=O)c2cccc3nonc23)CC1 | -5.72
Cn1nc(C(=O)Nc2cc(Cl)ccc2N2CCCC2)c2ccccc2c1=O | 1.5
Cc1cccnc1NC(=O)COc1ccc2c(c1)CCC2 | 54.8
CC(=O)Nc1ccc(NC(=O)COc2ccc3c(c2)CCC3)cc1 | 1.68
O=C(c1ccc2snnc2c1)N1CCCCC1 | -3.95
CCc1nnc(NC(=O)C2CC(=O)N(c3ccc(C)cc3)C2)s1 (stereo not given) | 11.9
Cc1ccc(N2CC(C(=O)Nc3nccs3)CC2=O)cc1Cl (stereo not given) | 10.9
COC(=O)/C(C#N)=C/c1c(-c2ccccc2)nc2n1CCS2 | -12.2
CCNc1nc(NC(C)C)nc(NS(=O)(=O)c2ccc(N)cc2)n1 | -9.39
CC(/C=C/c1ccco1)=N\NC(=O)c1cccnc1 | -3.96
O=C(N/N=C/C=C/c1ccccc1)c1cccnc1 | -0.94
S=C1NCN(Cc2ccco2)CN1Cc1ccco1 | 7.57
COCCN1CSC(=S)N(Cc2ccco2)C1 | 66.9
CC(C)(C)N1CSC(=S)N(Cc2ccccc2)C1 | 65
CC(C)N1CSC(=S)N(Cc2ccccc2)C1 | 64.3
O=C(CCN1C(=O)c2ccccc2C1=O)Nc1ccc(F)cc1 | -6.8
CN(C)CCCN(C(=O)c1cc(-c2cccs2)nc2ccccc12)c1nc2c(F)cccc2s1 | 49.4
CN(C)CCCN(C(=O)c1nc2ccccc2s1)c1nc2ccc(F)cc2s1 | -11.9
